Records with an inconclusive call do not appear. Unmarked numbers belong to inactive results. The source made the active and inactive calls. Calls follow the shape of the dose curve; as a rule, active = well fitted cell-killing curve with a large enough effect; inconclusive = small, poorly fitted or top-dose-only effect; inactive = no such curve, though single readings can be large or run the other way. Positions of bridges follow the written chain, without caps; N, C: chain ends. Non-standard residues stand in square brackets, D forms with d. Residues, ends and D or L forms follow the SMILES beside them. ξ: configuration not given here. *: point of attachment. Octanoyl(6-Me) = CCC(C)CCCCC(=O)*; ξThr(3R) = C[C@@H](O)C(N)C(=O)O; dDab = NCC[C@@H](N)C(=O)O; Dab = NCC[C@H](N)C(=O)O
test: qHTS of pediatric cancer cell lines to identify multiple opportunities for drug repurposing: Primary screen for SK-N-MC cells (AID 1347093); conditions: SK-N-MC viability, CellTiter-Glo luminescence, 48 h; series mostly up to 46 µM; activity change, negative = cytotoxic: at the top concentration
Description: Drug repurposing or repositioning has been offered as a strategy for drug development in oncology programs. This approach has special potential for childhood cancers and other rare or orphan diseases, where the expected return on new drug development has been a disincentive to pharmaceuticals.
In this project we exploit the poly-pharmacology of drugs to discover new indications via phenotypic screening of a panel of 19 well-characterized cell lines derived from solid tumors seen in children and adolescents. The goal is to identify approved drugs with previously unrecognized anticancer properties that has the potential to reveal new mechanisms and biological processes involved in carcinogenesis or drug resistance. We employed a titration-based paradigm (quantitative high-throughput screening or qHTS), where all compounds were tested at multiple concentrations for their effect on cell viability. Concentration-response curves (CRCs) were derived directly from the primary screen, and both potency and efficacy values were used to identify compounds with robust bioactivity profiles. We screened the NIH Chemical Genomics Center (NCGC) Pharmaceutical Collection (NPC) and Mechanism Interrogation Plate (MIPE) small molecule collections of approved and investigational compounds against these cell lines; and measured metabolically active cells after 48 hours of compound treatment as a proxy for cell viability.
Assay Submitter: Nathalia J. Martinez, National Center for Advancing Translational Sciences, National Institutes of Health, Rockville, MD, USA; email: natalia.martinez@nih.gov
[1] Shen, M et al. Quantitative high-throughput phenotypic screening of pediatric cancer cell lines identifies multiple opportunities for drug repurposing. Oncotarget 2017 Dec 19;9(4):4758-4772. PMID 29435139.
The cells were obtained from University of North Carolina (UNC), Pediatric Preclinical Testing Program (PPT), and Coriell Institute (CI).
qHTS cell viability assay:
Cells were assayed in growth media at a density of 500-1,000 cells/well. Five microliters of cells were dispensed into 1,536-well, white, solid-bottom, TC-treated plates (Greiner Bio One) using a multidrop dispenser and incubated at 37 degrees C, 5% CO2, under a humidified atmosphere for 5 hours. Twenty-three nanoliters of compounds and controls (neutral control DMSO or positive control bortezomib at final concentration of 2.3 µM) were subsequently transferred by Kalypsys pintool. For primary screens, the MIPE collection was tested at 11-point dilutions (final concentrations range from 0.78 nM to 46 µM) and the NPC collection at 8-point dilutions (final concentrations range from 0.59nM to 46 µM). Compounds tested in follow-up screens were assayed at 11-point dilutions. Cells were incubated for 48 hours, followed by addition of 3 uL of CellTiter-Glo (Promega). After a 15 min incubation at room temperature, samples were analyzed for luminescence intensity using a ViewLux High-throughput CCD imager equipped with clear filters.
Potency is read from the fitted curve at half-maximal effect.

Structure (SMILES) | Potency | activity change, negative = cytotoxic
COc1cc2c(cc1O)CCC1C2CC[C@@]2(C)C1CC[C@@H]2O (stereo not given in full) | 6620 nM (active) | 
COc1ccc(S(=O)(=O)Nc2cc(-c3c(O)ccc4ccccc34)c(O)c3ccccc23)cc1 | 3320 nM (active) | 
COC[C@H](NC(=O)c1cnc(C)s1)C(=O)N[C@@H](COC)C(=O)N[C@@H](Cc1ccccc1)C(=O)[C@@]1(C)CO1 | 29.6 nM (active) | 
CC(=O)NC(CS)C(=O)O (stereo not given) |  | -31%
CCOc1cc2c(c(F)c1OCC)C(=N)N(CC(=O)c1cc(N3CCOCC3)c(OC)c(C(C)(C)C)c1)C2 | 833 nM (active) | 
Oc1ccc([C@@H]2Oc3ccc(O)cc3[C@@H]3CCC[C@@H]32)cc1 | 4180 nM (active) | 
CC(C)c1cnn2c(NCc3ccccc3)cc(NCCCCCCN)nc12 | 662 nM (active) | 
CN1CCc2c(c3ccccc3n2Cc2ccc(C(=O)NO)cc2)C1 | 2960 nM (active) | 
CC(C)(O)Cn1c(NC(=O)c2ccc(-c3cn[nH]c3)s2)nc2cc(CN3CCOCC3)ccc21 | 2350 nM (active) | 
CCC(C)CCCCC(=O)N[C@@H](CCN)C(=O)NC(C(=O)N[C@H](CCN)C(=O)N[C@@H]1CCNC(=O)C([C@@H](C)O)NC(=O)[C@@H](CCN)NC(=O)[C@@H](CCN)NC(=O)[C@@H](CC(C)C)NC(=O)[C@H](Cc2ccccc2)NC(=O)[C@H](CCN)NC1=O)[C@@H](C)O (stereo partly drawn) ({Octanoyl(6-Me)}-[Dab][ξThr(3R)][dDab][dDab][Dab]F[dL][dDab][dDab][ξThr(3R)]; lactam 4-C) |  | -5.36%
O=C1NC(=O)[C@@H](c2cn3c4c(cccc24)CCC3)[C@H]1c1c[nH]c2ccccc12 | 46.9 nM (active) | 
CCCCCCCN(CC)CCCC(O)c1ccc(NS(C)(=O)=O)cc1 (stereo not given) |  | -38.5%
C[C@H](CCC(=O)O)[C@H]1CC[C@H]2[C@@H]3[C@H](O)C[C@@H]4C[C@H](O)CC[C@]4(C)[C@@H]3CC[C@]12C |  | -19.6%
c1cncc(CN2CCC(n3ncc4c(N5CCOCC5)nc(-c5ccc6[nH]ccc6c5)nc43)CC2)c1 | 7430 nM (active) | 
CS(=O)(=O)N1CCc2c(-c3cnc(N)nc3)nc(N3CCOCC3)nc21 | 37.2 nM (active) | 
Cc1cnc(Nc2ccc(CN3CCOCC3)cc2)nc1Nc1cccc(S(=O)(=O)NC(C)(C)C)c1 | 833 nM (active) | 
O=C(C=CC=Cc1ccc2c(c1)OCO2)N1CCCCC1 |  | -30.8%
FC(F)c1nc2ccccc2n1-c1nc(N2CCOCC2)nc(N2CCOCC2)n1 | 59 nM (active) | 
CC(=O)SCC(Cc1ccccc1)C(=O)NCC(=O)OCc1ccccc1 (stereo not given) | 187 nM (active) | 
NS(=O)(=O)OC[C@@H]1C[C@@H](n2ccc3c(N[C@H]4CCc5ccccc54)ncnc32)C[C@H]1O | 93.5 nM (active) | 

Structure (SMILES) | Potency | activity change, negative = cytotoxic
CCC(C=C[C@@H]1OC(=O)C=C[C@H]1C)=C[C@H](C)CC=CC(C)=C[C@@H](C)C(=O)[C@@H](C)[C@H](O)[C@@H](C)CC(C)=CC(=O)O | 24.7 nM (active) | 
O=C(Nc1cc2cc[nH]c2cn1)c1ccccc1 | 11800 nM (active) | 
Cc1ccc(-n2[nH]c(C)c(N=Nc3cccc(-c4cccc(C(=O)O)c4)c3O)c2=O)cc1C | 14800 nM (active) | 
O=C(NCc1ccccc1)[C@H](Cc1ccccc1)NC(=O)[C@@H]1O[C@@H]1C(=O)NCCc1ccc(O)cc1 | 23500 nM (active) | 
O=C(c1ccc(F)cc1)N1CCC[C@H](c2nc(-c3ccc(F)cc3)no2)C1 |  | 2.17%
CCc1cc(C(C)=NOCc2ccc(C3CCCCC3)c(C(F)(F)F)c2)ccc1CN1CC(C(=O)O)C1 | 37.2 nM (active) | 
CCN(CC)Cc1ccc2cc(COC(=O)Nc3ccc(C(=O)NO)cc3)ccc2c1 | 833 nM (active) | 
CN[C@H]1[C@@H](O)[C@@H]2O[C@@H]3O[C@H](C)CC(=O)[C@]3(O)O[C@@H]2[C@@H](NC)[C@H]1O | 166 nM (active) | 
NC(=O)Nc1sc(-c2ccc(F)cc2)cc1C(N)=O | 59 nM (active) | 
NC[C@H]1O[C@H](O[C@H]2[C@@H](O)[C@@H](O[C@H]3O[C@H](CO)[C@@H](O)[C@H](N)[C@@H]3O)[C@H](N)C[C@@H]2N)[C@H](N)C[C@H]1O |  | 8.92%
COc1cccc2c1C(=O)c1c(O)c3c(c(O)c1C2=O)C[C@@](O)(C(C)=O)C[C@H]3O[C@H]1C[C@H](N)[C@H](O)[C@H](C)O1 | 46.9 nM (active) | 
CN(C)CC(=O)N1CCC(c2ccc(NC(=O)c3ncc(C#N)[nH]3)c(C3=CCCCC3)c2)CC1 | 1660 nM (active) | 
Cc1cc(Nc2ncc3c(n2)N(C)C(=O)N(c2cc(NC(=O)c4cccc(C(F)(F)F)c4)ccc2C)C3)n(C)n1 | 209 nM (active) | 
Cc1[nH]c(C=C2C(=O)Nc3ccccc32)c(C)c1CCC(=O)O | 590 nM (active) | 
CCc1c(O)cc(O)c(C(=O)c2ccc(OCCN3CCOCC3)c(OC)c2)c1CC(=O)N(CCOC)CCOC | 526 nM (active) | 
CC(C)(N)c1ccc(-c2nc3ccccc3nc2-c2ccccc2)cc1 | 4690 nM (active) | 
COc1cc([C@@H]2c3cc4c(cc3[C@H](O)[C@H]3COC(=O)[C@@H]23)OCO4)cc(OC)c1OC | 74.3 nM (active) | 
C=CC(=O)Nc1ccc2ncnc(Nc3ccc(OCc4cccc(F)c4)c(Cl)c3)c2c1 | 16.6 nM (active) | 
C=CC(=O)Nc1cccc(Nc2nc(NC3CCC(N(C)C)CC3)nc3c2ncn3C(C)C)c1 (stereo not given) | 4.2 nM (active) | 
O=C1c2c(O)cccc2[C@@H]([C@@H]2O[C@H](CO)[C@@H](O)[C@H](O)[C@H]2O)c2cc(CO)cc(O)c21 | 11800 nM (active) | 
